Test results reported in PubChem BioAssay (NCATS).
Inconclusive results are not listed. The source made the active and inactive calls. The call rests on the fitted dose curve; in most records, active means well fitted curve in the direction sought with a large enough effect; inconclusive means small, poorly fitted or top-dose-only effect, or another doubt; inactive means no such curve, though single readings can be large; an effect the other way counts as inactive or inconclusive.

Assays:
MCC-13 = experiment: qHTS assay to identify novel small-molecules to repurpose for Merkel cell carcinoma treatment (AID 1296009); settings: MCC and control cell lines, CellTiter-Glo viability, 72 h; series mostly up to 46 µM; further: nearly all actives have a fitted effect of over 60% in size
In short: (§1)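 Cells exposed to NPC (8-point) and MIPE (11-point) compound dilutions for 72 hr at 37 degree celsius; viability read by CellTiter-Glo luminescence, normalized to no-cell and DMSO in-plate controls.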

MCC-26 = experiment: as above; settings: MCC and control cell lines, CellTiter-Glo viability, 72 h; series mostly up to 46 µM
In short: as §1

MKL-1 = experiment: as above; settings: MCC and control cell lines, CellTiter-Glo viability, 72 h; series mostly up to 46 µM
In short: as §1

MKL-2 = experiment: as above; settings: MCC and control cell lines, CellTiter-Glo viability, 72 h; series mostly up to 46 µM
In short: as §1

UISO = experiment: as above; settings: MCC and control cell lines, CellTiter-Glo viability, 72 h; series mostly up to 46 µM
In short: as §1

WaGa = experiment: as above; settings: MCC and control cell lines, CellTiter-Glo viability, 72 h; series mostly up to 46 µM
In short: as §1

C33A = experiment: Primary qHTS to identify gynecologic anti-cancer compounds using libraries of approved drugs and bioactive compounds (AID 1345084); settings: Gynecologic cancer cell panel viability, ATPlite luminescence, 48 h; series mostly up to 57.5 µM; further: nearly all actives have a fitted effect of over 55% in size
In short: (§2)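 Five-point cytotoxicity, 48 h drug exposure at 37 C, 5% CO2, on cells seeded 16 h beforehand. ATP content read by ATPlite luminescence.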

CASKI = experiment: as above; settings: Gynecologic cancer cell panel viability, ATPlite luminescence, 48 h; series mostly up to 57.5 µM
In short: as §2

Es-2 = experiment: as above; settings: Gynecologic cancer cell panel viability, ATPlite luminescence, 48 h; series mostly up to 57.5 µM
In short: as §2

HeLa = experiment: as above; settings: Gynecologic cancer cell panel viability, ATPlite luminescence, 48 h; series mostly up to 57.5 µM
In short: as §2

Hek293T = experiment: as above; settings: Gynecologic cancer cell panel viability, ATPlite luminescence, 48 h, control line for the selectivity index; series mostly up to 57.5 µM
In short: as §2

JEG-3 = experiment: as above; settings: Gynecologic cancer cell panel viability, ATPlite luminescence, 48 h; series mostly up to 57.5 µM
In short: as §2

OV90 = experiment: as above; settings: Gynecologic cancer cell panel viability, ATPlite luminescence, 48 h; series mostly up to 57.5 µM
In short: as §2

PA-1 = experiment: as above; settings: Gynecologic cancer cell panel viability, ATPlite luminescence, 48 h; series mostly up to 57.5 µM
In short: as §2

SKOV3 = experiment: as above; settings: Gynecologic cancer cell panel viability, ATPlite luminescence, 48 h; series mostly up to 57.5 µM
In short: as §2

Tov-21-G = experiment: as above; settings: Gynecologic cancer cell panel viability, ATPlite luminescence, 48 h; series mostly up to 57.5 µM
In short: as §2

Tov112D = experiment: as above; settings: Gynecologic cancer cell panel viability, ATPlite luminescence, 48 h; series mostly up to 57.5 µM
In short: as §2

[1] = Drug repurposing screens with cells derived from glioblastoma tumor samples (AID 1345199); settings: GBM patient neurospheres viability, ATP luminescence, 48 h; further: nearly all actives have a fitted effect of over 40% in size
In short: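 Four patient lines of CD133+ GBM neurospheres were screened at several concentrations; hits were retested in those lines plus three slower-growing GBM lines, using 48-hour treatment and ATP-based viability.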

CAOV3 = experiment: Primary qHTS to identify gynecologic anti-cancer compounds using libraries of approved drugs and bioactive compounds (AID 1345084); settings: Gynecologic cancer cell panel viability, ATPlite luminescence, 48 h; series mostly up to 57.5 µM; further: nearly all actives have a fitted effect of over 55% in size
In short: as §2

NIH3T3 = experiment: qHTS assay to identify novel small-molecules to repurpose for Merkel cell carcinoma treatment (AID 1296009); settings: MCC and control cell lines, CellTiter-Glo viability, 72 h; at 44.8 µM (top of the series) unless noted; further: nearly all actives have a fitted effect of over 60% in size
In short: as §1

[2] = at 45.9 µM (top of the series), tumour line B
[3] = at 45.9 µM (top of the series), tumour line D
[4] = at 46 µM (top of the series), tumour line A
[5] = at 46.1 µM (top of the series), tumour line C
[6] = at 20 µM (top of the series), tumour line C
[7] = at 21.2 µM (top of the series), tumour line B
[8] = at 21.2 µM (top of the series), tumour line D
[9] = at 21.3 µM (top of the series), tumour line A
On the % scale 0 is the no-effect control and ±100 the full control effect.

CC(C)C[C@@H](N)C(=O)O
inactive: outcome (MCC-13) | outcome (MCC-26) | outcome (MKL-1) | outcome (MKL-2) | outcome (UISO) | outcome (WaGa) | outcome (C33A) | outcome (CASKI) | outcome (Es-2) | outcome (HeLa) | outcome (Hek293T) | outcome (JEG-3) | Potency (OV90) | outcome (PA-1) | outcome (SKOV3) | outcome (Tov-21-G) | outcome (Tov112D) | activity, negative = cell killing [1, 2] 3.77% | activity, negative = cell killing [1, 3] 29.1% | activity, negative = cell killing [1, 4] 14.9% | activity, negative = cell killing [1, 5] -0.0622%

O=C(O)c1ccccc1OP(=O)(O)O
inactive: outcome (MCC-13) | outcome (MCC-26) | outcome (MKL-1) | outcome (MKL-2) | outcome (UISO) | outcome (WaGa) | outcome (C33A) | outcome (CASKI) | outcome (Es-2) | outcome (HeLa) | outcome (Hek293T) | outcome (JEG-3) | Potency (OV90) | outcome (PA-1) | outcome (SKOV3) | outcome (Tov-21-G) | outcome (Tov112D) | activity, negative = cell killing [1, 2] -8.79% | activity, negative = cell killing [1, 3] 13.5% | activity, negative = cell killing [1, 4] -28.4% | activity, negative = cell killing [1, 5] -24.8%

COc1ccc(O)cc1
inactive: outcome (MCC-13) | outcome (MCC-26) | outcome (MKL-1) | outcome (UISO) | outcome (WaGa) | outcome (C33A) | outcome (CAOV3) | outcome (CASKI) | outcome (Es-2) | outcome (HeLa) | outcome (Hek293T) | outcome (JEG-3) | Potency (OV90) | outcome (PA-1) | outcome (SKOV3) | outcome (Tov-21-G) | outcome (Tov112D) | activity, negative = cell killing [1, 2] -15% | activity, negative = cell killing [1, 3] -17.8% | activity, negative = cell killing [1, 5] -24.9%

Cc1ccccc1N=Nc1ccc(N=Nc2c(O)ccc3ccccc23)c(C)c1
inactive: outcome (MCC-13) | outcome (MCC-26) | outcome (MKL-1) | outcome (MKL-2) | outcome (WaGa) | outcome (C33A) | outcome (CAOV3) | outcome (CASKI) | outcome (Es-2) | outcome (HeLa) | outcome (Hek293T) | outcome (JEG-3) | Potency (OV90) | outcome (PA-1) | outcome (SKOV3) | outcome (Tov-21-G) | outcome (Tov112D) | activity, negative = cell killing [1, 2] -15.7% | activity, negative = cell killing [1, 3] -2.5% | activity, negative = cell killing [1, 5] -1.06%

O=C(NCC(O)CO)c1c(I)c(C(=O)NCC(O)CO)c(I)c(N(CCO)C(=O)CO)c1I (stereo unspecified)
inactive: outcome (MCC-13) | outcome (MCC-26) | outcome (MKL-1) | outcome (MKL-2) | outcome (UISO) | outcome (WaGa) | outcome (C33A) | outcome (CASKI) | outcome (Es-2) | outcome (HeLa) | outcome (Hek293T) | outcome (JEG-3) | Potency (OV90) | outcome (PA-1) | outcome (SKOV3) | outcome (Tov-21-G) | outcome (Tov112D) | activity, negative = cell killing [1, 6] -7.07% | activity, negative = cell killing [1, 7] -9.85% | activity, negative = cell killing [1, 8] 1% | activity, negative = cell killing [1, 9] -9.08%

C=CCSCC1Nc2cc(Cl)c(S(N)(=O)=O)cc2S(=O)(=O)N1 (stereo unspecified)
inactive: outcome (MCC-13) | outcome (MCC-26) | outcome (MKL-1) | outcome (MKL-2) | outcome (UISO) | outcome (WaGa) | outcome (C33A) | outcome (CASKI) | outcome (Es-2) | outcome (HeLa) | outcome (Hek293T) | outcome (JEG-3) | Potency (OV90) | outcome (PA-1) | outcome (SKOV3) | outcome (Tov-21-G) | outcome (Tov112D) | activity, negative = cell killing [1, 2] -4.84% | activity, negative = cell killing [1, 3] -16.7% | activity, negative = cell killing [1, 4] -17.1% | activity, negative = cell killing [1, 5] -16.4%

CC(=O)N[C@@H](Cc1ccc(O)cc1)C(=O)O
inactive: outcome (MCC-13) | outcome (MCC-26) | outcome (MKL-1) | outcome (MKL-2) | outcome (UISO) | outcome (WaGa) | outcome (C33A) | outcome (CASKI) | outcome (Es-2) | outcome (HeLa) | outcome (Hek293T) | outcome (JEG-3) | Potency (OV90) | outcome (PA-1) | outcome (SKOV3) | outcome (Tov-21-G) | outcome (Tov112D) | activity, negative = cell killing [1, 2] -9.92% | activity, negative = cell killing [1, 3] -7.49% | activity, negative = cell killing [1, 5] 6.62%

CCS(=O)(=O)CCn1c([N+](=O)[O-])cnc1C
inactive: outcome (MCC-13) | outcome (MCC-26) | outcome (MKL-1) | outcome (MKL-2) | outcome (UISO) | outcome (WaGa) | outcome (C33A) | outcome (CAOV3) | outcome (Es-2) | outcome (HeLa) | outcome (Hek293T) | outcome (JEG-3) | Potency (OV90) | outcome (PA-1) | outcome (SKOV3) | outcome (Tov-21-G) | outcome (Tov112D) | activity, negative = cell killing [1, 6] -12.4% | activity, negative = cell killing [1, 7] -11.3% | activity, negative = cell killing [1, 8] 3.43% | activity, negative = cell killing [1, 9] -20.5%

COc1ccc(Cc2cnc(N)nc2N)cc1OC
inactive: outcome (MCC-13) | outcome (MCC-26) | outcome (MKL-1) | outcome (MKL-2) | outcome (UISO) | outcome (WaGa) | outcome (C33A) | outcome (CASKI) | outcome (Es-2) | outcome (HeLa) | outcome (Hek293T) | outcome (JEG-3) | Potency (OV90) | outcome (PA-1) | outcome (Tov-21-G) | outcome (Tov112D) | activity, negative = cell killing [1, 2] 11% | activity, negative = cell killing [1, 3] -18.1% | activity, negative = cell killing [1, 5] -4.34%

C=CCOc1ccccc1OCC(O)CNC(C)C (stereo unspecified)
inactive: outcome (MCC-13) | outcome (MCC-26) | outcome (MKL-1) | outcome (MKL-2) | outcome (UISO) | outcome (WaGa) | outcome (C33A) | outcome (CASKI) | outcome (Es-2) | outcome (HeLa) | outcome (Hek293T) | outcome (JEG-3) | Potency (OV90) | outcome (PA-1) | outcome (SKOV3) | outcome (Tov-21-G) | outcome (Tov112D) | activity, negative = cell killing [1, 6] -4.31% | activity, negative = cell killing [1, 7] 1.37% | activity, negative = cell killing [1, 8] -11.5%

COc1ccc2cc(CCC(C)=O)ccc2c1
inactive: outcome (MCC-13) | outcome (MCC-26) | outcome (MKL-1) | outcome (MKL-2) | outcome (UISO) | outcome (WaGa) | outcome (C33A) | outcome (CAOV3) | outcome (CASKI) | outcome (Es-2) | outcome (HeLa) | outcome (PA-1) | outcome (Tov-21-G) | outcome (Tov112D) | activity, negative = cell killing [1, 7] -27.9%

CC1(C)[C@@H](OC(=O)CCC(=O)O)CC[C@]2(C)[C@H]3C(=O)C=C4[C@@H]5C[C@@](C)(C(=O)O)CC[C@]5(C)CC[C@@]4(C)[C@]3(C)CC[C@@H]12
inactive: outcome (MCC-13) | outcome (MKL-1) | outcome (MKL-2) | outcome (NIH3T3) | outcome (UISO) | outcome (WaGa) | outcome (C33A) | outcome (CAOV3) | outcome (CASKI) | outcome (Es-2) | outcome (HeLa) | outcome (Hek293T) | outcome (JEG-3) | Potency (OV90) | outcome (PA-1) | outcome (SKOV3) | outcome (Tov-21-G) | outcome (Tov112D) | activity, negative = cell killing [1, 6] -5.99% | activity, negative = cell killing [1, 7] -8.6% | activity, negative = cell killing [1, 8] -19.2% | activity, negative = cell killing [1, 9] -22.2%
